From PubChem BioAssay
Most compounds without a hit are left out; they make up all but 1.1% or so of the library.
Pin1 inh: qHTS Assay to Find Inhibitors of Pin1 | actives 0.009% (n = 390,000) | Pin1 FP peptide displacement, HiFluor488, 10 min | Peptidyl-prolyl cis-trans isomerase NIMA-interacting 1 (Homo sapiens), Q13526 | AID 504891, 2011 | Potency, µM (titrated, usually from 115 µM), for the others: at the highest dose activity, negative = inhibition, actives largely listed as inhibitors; active = well fitted inhibition curve with a large enough effect in the polarisation, with a control signal flat, not every such curve was filed as active; inconclusive = small, poorly fitted or top-dose-only effect, or effect the other way, or a change in a side signal; inactive = no such curve, though single readings can be large or run the other way; the % refers to the polarisation
Target sequence (Q13526 whole entry, looked up): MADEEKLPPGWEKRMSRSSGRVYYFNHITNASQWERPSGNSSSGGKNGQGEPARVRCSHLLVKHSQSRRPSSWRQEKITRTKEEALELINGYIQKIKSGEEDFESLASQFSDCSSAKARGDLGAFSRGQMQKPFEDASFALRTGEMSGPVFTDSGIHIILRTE
Tb PFK block: qHTS Assay to Find Inhibitors of T. brucei phosphofructokinase | T. brucei PFK, ADP-Glo luminescence | Potency, µM (top dose mostly 57.5 µM), for inactives: at the top dose activity, negative = inhibition, usual class: inhibitors | actives 0.17% (n = 330,000) | AID 485367, 2010;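 note: 0% = uninhibited 1x PFK enzyme wells and -100% = no-enzyme wells; nearly all actives have a fitted effect of over 60% in size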
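Luminescent ADP detection (ADP-Glo, two-step: ATP depletion then ADP-to-ATP conversion for luciferase) reported PFK activity after 45 min room-temperature reaction of 1.25 nM enzyme with 0.5 mM F6P and 0.1 mM ATP at pH 8.0.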
Tb PGK inh: qHTS Assay to Find Inhibitors of Phosphoglycerate Kinase | Phosphoglycerate kinase, glycosomal (Trypanosoma brucei brucei), P07378 | PGK/GAPDH coupled, Kinase-Glo luminescence, 60 min | Potency, µM (titrated, usually from 57.5 µM), without a hit: at the top dose activity change, negative = inhibition, hits mostly inhibitors | actives 0.043% (n = 380,000) | AID 602233, 2012; note: nearly all actives have a fitted effect of over 60% in size
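Recombinant glycosomal PGK reaction used 1,3-bisphosphoglycerate generated in-well by GAPDH (100nM final) in 100mM TEA pH 7.6, 5mM MgCl2, 0.01% Tween-20. After 60 minutes at room temperature, ATP was read by Kinase-Glo Plus luminescence end-point.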
GLS inhibitor: qHTS for Inhibitors of Glutaminase (GLS); GLS enzymatic activity, qHTS titration; Potency, µM (highest dose often 45.5 µM), for inactives: top-dose activity change, negative = inhibition, most hits filed as inhibitors; actives 0.21% (n = 410,000)
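Two-point fluorescence kinetic (t0, 30 min RT) for hKGA; glutamate detected via glutamate oxidase–HRP–Amplex Red. Substrate: 1 mM L-glutamine solution; buffer 45 mM KH2PO4, pH 8.2.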
VDR inh: Inhibitors of the vitamin D receptor (VDR): qHTS; VDR-SRC2-3 peptide fluorescence polarization, 2 h; AID 504847, 2011; Potency, µM, without a hit: max response, negative = inhibition, usual class: inhibitors; Vitamin D3 receptor (Homo sapiens), P11473; actives 0.93% (n = 400,000)
Target sequence (P11473 whole entry, looked up): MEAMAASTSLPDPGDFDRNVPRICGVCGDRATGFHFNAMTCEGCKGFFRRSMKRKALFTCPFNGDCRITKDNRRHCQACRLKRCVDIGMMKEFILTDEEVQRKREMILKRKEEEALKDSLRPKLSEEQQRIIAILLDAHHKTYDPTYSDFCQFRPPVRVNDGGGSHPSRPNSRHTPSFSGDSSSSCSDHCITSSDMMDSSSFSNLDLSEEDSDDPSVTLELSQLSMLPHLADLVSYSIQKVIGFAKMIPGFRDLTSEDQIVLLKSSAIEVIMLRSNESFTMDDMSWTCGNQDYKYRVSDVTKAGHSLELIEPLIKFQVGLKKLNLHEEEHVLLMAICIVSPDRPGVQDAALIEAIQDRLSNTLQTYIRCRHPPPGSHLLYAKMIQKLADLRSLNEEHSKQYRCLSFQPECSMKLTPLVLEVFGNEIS
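VDR–SRC2-3 interaction, FP format. Cmpds 23 nl via pintool, brief spin, 2 h ambient incubation.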
Active calls of the source: *; i = inactive; ? = inconclusive; nt = no result shown; ! = not active in a repeat; [ ] = another dose, or the depositor's remark. Unless noted, calls come from the whole dose curve; as a rule, active = well fitted curve in the direction sought with a large enough effect; inconclusive = small, poorly fitted or top-dose-only effect, or another doubt; inactive = no such curve, though single readings can be large; an effect the other way counts as inactive or inconclusive. Unless noted, % is set by controls: 0 for no effect and ±100 for the full control effect; potency is the fitted concentration of half-maximal effect.

SMILES	Pin1 inh	Tb PFK block	Tb PGK inh	GLS inhibitor	VDR inh
Cc1ccc(S(=O)(=O)O/N=C2\CCCc3ccccc32)cc1	5%	3%	i	15%	4%
O=C(O)CN1C(=O)/C(=C/c2ccc(N3CCCCC3)o2)SC1=S	?	-14%	-29%	11µM*	?
CC1CCN(c2nc(-c3ccco3)c3c(c2C#N)CC(C)(C)OC3)CC1	9%	8%	-4%	0%	50µM*
CCCN(CC(=O)Nc1ccccc1OC)CC(=O)c1c(N)n(Cc2ccccc2)c(=O)n(C)c1=O	2%	nt	-7%	2%	-6%
COc1ccc2[nH]c(=O)c(CN(C3CCCCC3)C(c3nnnn3Cc3ccco3)C(C)C)cc2c1 (stereo unspecified)	?	3%	-1%	-26%	?
Cc1ccc(NC(=S)c2ccc3ccccc3n2)c(C)c1	-7%	-28%	i	?	79µM*
CNC(CC(=O)c1ccc([N+](=O)[O-])cc1)C(Cl)(Cl)Cl (stereo unspecified)	-6%	-1%	-9%	?	18µM*
COc1ccc(C(=O)O)c(O)c1OC	nt	nt	nt	nt	2%
Nc1c(C(=O)O)cnc2c(-c3ccc(Cl)cc3)cnn12	-1%	-2%	32µM*	1%	-1%
CC1=CC(=O)C(C(C)C)=C/C1=N/OC(=O)c1cccc([N+](=O)[O-])c1	0%	-4%	-7%	63%	-6%
COc1ccccc1N(C(=O)c1snc(C(N)=O)c1N)C(C(=O)NC1CCCCC1)c1cccc(OC)c1OC (stereo unspecified)	0%	19%	-11%	6%	-2%
CN(Cc1ccco1)c1ccnc(-c2cccnc2)n1	nt	nt	nt	nt	45µM*
COc1ccc2c(N)c(C(=O)NN)[nH]c2c1	-1%	0%	0%	13µM*	-5%
Cc1ccc(-n2nnnc2C(Cl)c2nnnn2-c2ccc(C)cc2)cc1	4%	-13%	-6%	4%	25µM*
CCC(CC)c1nnc(NC(=O)C2CC(=O)N(CCc3ccc(F)cc3)C2)s1 (stereo unspecified)	5%	-1%	-1%	-14%	79µM*
O=C(CN1CCN(C(c2ccccc2)c2ccccc2)CC1)N1CCOCC1	-11%	-2%	nt	3%	1%
Cc1cc(C(=O)NNC(=O)/C=C/c2ccco2)c(C)o1	?	-25%	?	10µM*	?
CCCNC(=O)CCc1cc(C(C)(C)C)c(O)c(C(C)(C)C)c1	-9%	-4%	-6%	-8%	-29%
Cn1c(N2CCOCC2)nc2c1c(=O)n(Cc1ccc(Cl)cc1)c(=O)n2C	0%	nt	-1%	13µM*	-7%
CCN(CC)S(=O)(=O)c1ccc(OCCNS(C)(=O)=O)cc1	2%	1%	-2%	?	28µM*
CC(=O)c1cnc2c(-c3ccc(Cl)cc3)cnn2c1C	-1%	2%	1%	10%	-7%
CCc1cccc(-n2nnc(-c3nc(-c4ccccc4Cl)no3)c2N)c1	0%	nt	i	2%	-9%
COc1ccc(/C=C\c2nc(=O)c3ccccc3o2)cc1	-6%	-2%	i	0%	-1%
CCOC(=O)[C@H](CCc1ccccc1)N[C@H]1CCCN2CCC[C@@H](C(=O)O)N2C1=O	nt	nt	nt	0%	nt
Cc1nc(-n2nc(C)c(CCC(C)C)c2C)sc1C(=O)Nc1ccc(Cl)cc1	-2%	nt	8%	-6%	9%
SMILES	Pin1 inh	Tb PFK block	Tb PGK inh	GLS inhibitor	VDR inh
CC(O)CNc1nc2c(c(=O)n(Cc3ccc(Br)cc3)c(=O)n2C)n1C (stereo unspecified)	-3%	-4%	i	20µM*	-18%
CC1(C)CC(=O)C(C(C2=C(O)CC(C)(C)CC2=O)c2cccc(O)c2)C(=O)C1 (stereo unspecified)	-4%	0%	i	32%	-20%
C[C@H](O)[C@H](O)[C@H]1CNc2nc(N)[nH]c(=O)c2N1	?	-1%	-8%	27%	79µM*
O=C1/C(=C\c2ccncc2)CCc2ccccc21	-2%	-22%	?	-8%	79µM*
O=C(CSc1ccc(Cl)cc1)NC1CCCC1	-2%	-18%	2%	-1%	-17%
Cc1ccc(NS(=O)(=O)c2cc3c(cc2N(C)C)CCC(=O)N3)cc1C	6%	nt	nt	nt	nt
CCOC(=O)C(=Cc1ccc(OCc2ccc([N+](=O)[O-])cc2)c(OC)c1)C(=O)OCC	-1%	-6%	6%	6%	79µM*
O=C1CCCC(=O)N1c1ccc(O)cc1	7%	0%	1%	6%	-7%
O=C(O)Cc1c[nH]c2ccc(O)cc12	4%	nt	-5%	17%	50µM*!
O=[N+]([O-])c1cc(C(F)(F)F)cc([N+](=O)[O-])c1Sc1n[nH]c(C(F)(F)F)n1	-12%	-28%	-4%	11%	28µM*
O=C(NCCN1C(=O)S/C(=C\c2cccnc2)C1=O)C1=NN(c2ccccc2)C(=O)CC1	1%	0%	-5%	?	28µM*
COC(=O)[C@]1(C)N[C@H](CN(C)S(=O)(=O)c2ccc(-c3ccccc3)cc2)[C@@H]2C(=O)N(C)C(=O)[C@@H]21	-4%	7%	-6%	-6%	-10%
O=C(O)C(c1ccccc1)N1C(=O)/C(=C/c2cccs2)SC1=S (stereo unspecified)	-9%	4%	-11%	0%	-16%
O=C(C[n+]1ccccc1)N/N=C/c1ccc(Cl)cc1	-3%	6%	-2%	-1%	-3%
Fc1ccc(-c2csc(=S)[nH]2)cc1	-10%	-9%	i	0%	79µM*
CCS(=O)(=O)N1CCc2cc(C(=O)Nc3cccc(C)c3C)ccc21	1%	nt	-1%	-13%	13%
COc1ccc(OCC(=O)Nn2c(-c3ccc(OC)cc3)nc3ccccc3c2=O)cc1	-4%	0%	-9%	4%	22%
N#C/C(=C\c1c(Oc2ccc(F)cc2)nc2ccccn2c1=O)c1nc2ccccc2s1	?	nt	i	-10%	?
CC(=O)NCc1ccc(S(=O)(=O)N2CCN(S(=O)(=O)c3ccc4ccccc4c3)CC2)cc1	0%	0%	6%	1%	-3%
COc1ccccc1/C=C/C(=O)c1ccc(Cl)cc1	2%	-1%	-8%	4%	?
CN(C)c1ccc(N/C=C/C(=O)c2ccco2)cc1	18%	-15%	?	24%	89µM*
Cc1ccc(-c2cc(C(=O)N3CCN(c4ccccc4O)CC3)c3ccccc3n2)cc1	3%	0%	4%	7.1µM*	8%
Cc1ccc(C)n1/N=C1/NC(=O)CS1	?	2%	?	10µM*	20%
